Reference: PubChem BioAssay AID493056 (National Center for Advancing Translational Sciences (NCATS), 2011)
In all, about 360,000 compounds went through this assay and about 2,400 (0.67%) were called active. Rule as the data show it: active = enhancement above about 30%; inactive = the rest. Shown is part of a subset that was picked to be rich in actives.

The compounds below were run against Thyrotropin-releasing hormone receptor (Homo sapiens) (UniProt P34981) (assay: qHTS for Small Molecule Agonists and Allosteric Enhancers of Human TRH Receptor: Primary Screen for Enhancers). Conditions: TRHR cells, fluo-8 calcium fluorescence, EC20 TRH enhancement; at 2 µM; active compounds read high.
How it was run: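 Enhancer read-out: after compound pinning and an initial kinetic agonist-mode read, an EC20 of TRH (10 nM final) was injected and fluo-8 calcium signal (Ex 480/Em 530) followed at 1 s/cycle for 100 cycles in TRHR-expressing cells.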
Also: 0% is about no effect.

Sequence of Thyrotropin-releasing hormone receptor (Homo sapiens) (P34981 whole entry, looked up): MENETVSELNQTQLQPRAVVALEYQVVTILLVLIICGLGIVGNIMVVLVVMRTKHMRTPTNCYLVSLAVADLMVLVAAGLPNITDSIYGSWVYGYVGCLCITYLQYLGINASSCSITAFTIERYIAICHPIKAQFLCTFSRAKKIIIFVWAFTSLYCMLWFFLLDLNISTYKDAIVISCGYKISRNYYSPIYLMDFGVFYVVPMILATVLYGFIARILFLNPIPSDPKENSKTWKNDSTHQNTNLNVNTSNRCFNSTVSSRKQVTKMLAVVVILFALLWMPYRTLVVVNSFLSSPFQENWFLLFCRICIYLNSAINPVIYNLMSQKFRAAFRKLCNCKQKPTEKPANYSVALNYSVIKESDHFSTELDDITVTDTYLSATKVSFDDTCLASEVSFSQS

enhancement, inactive:
CC(C)Oc1ccc(NC(=O)c2cc3ccccc3o2)cc1 7.33%, O=C(COC(=O)c1ccc(O)cc1O)NNC(=O)c1cccs1 6.82%, COc1ccc(CN2CCN(C(=O)CCC(=O)Nc3nnc(C(C)C)s3)CC2)cc1F -5.21%, CCCOc1ccc(Cc2c(O)nc(N)[nH]c2=O)cc1C 5.99%, O=C(CN1CCOCC1)Nc1ccccc1 2.28%, CN(C)S(=O)(=O)c1ccc(C(=O)N(Cc2cccnc2)c2nc3c(F)cc(F)cc3s2)cc1 -9.57%, O=C(Cn1nc(Cc2cccnc2)c2ccccc2c1=O)NCC1COc2ccccc2O1 (stereo unspecified) 0.892%, COc1cc2c(cc1OC)C(COc1ccc(F)cc1)N(C(=O)c1ccccc1F)CC2 (stereo unspecified) -0.875%, COc1ccccc1Nc1nc(N)nc(N)c1S(=O)(=O)c1ccccc1 2.56%, COc1cc2nc(NCC(C)c3ccccc3)n3nc(-c4ccccc4)nc3c2cc1OC (stereo unspecified) 15.5%, CCN(CC)c1cc(NC2CCCCC2)c2c3c(onc13)-c1ccccc1C2=O 3.4%, COc1ccc(C2Sc3ccccc3NC3=C2C(=O)c2ccccc23)c(OC)c1OC (stereo unspecified) -4.93%, O=C(O)c1ccc(Nc2nc(-c3ccccc3)c3cc(Br)ccc3n2)cc1 7.15%, O=C1COc2ccc(C(=O)COC(=O)c3cccnc3Cl)cc2N1 -8.83%, CN(C)S(=O)(=O)c1cccc(NC(=O)COc2ccc3ccccc3c2)c1 -1.36%, CC(=O)c1ccc(N2CCN(c3nc4c(S(=O)(=O)c5ccccc5)nnn4c4ccc(Cl)cc34)CC2)cc1 1.21%, CC(C)(C)n1nc2c(c1NC(=O)c1cc3ccccc3o1)CSC2 1.55%, Cc1cc2c(s1)c1cnn(Cc3cc(F)c(Cl)cc3Cl)c(=O)c1n2C -6.51%, O=C(c1ccc(OC2CCN(C/C=C/c3ccc(F)cc3)CC2)cc1)N1CCCCC1 0.691%, COc1cccc(N2CC(NC(=O)/C=C\c3ccccc3)CC2=O)c1 (stereo unspecified) 5.73%, C/C(=N/NC(=O)CN1CCN(S(=O)(=O)c2ccc(Br)cc2)CC1)c1ccncc1 1.09%, CCCCn1c(N)c(N(CCOC)C(=O)c2cccc(S(=O)(=O)N(C)c3ccccc3)c2)c(=O)[nH]c1=O -3.31%, Cc1ccc(S(=O)(=O)NC(N)=NCCC[C@@H](NC(=O)CNC(=O)c2ccccc2)C(=O)Nc2cc(C(F)(F)F)ccc2Cl)cc1 2.23%, Cc1nc2nc(NCc3cccc(Br)c3)[nH]n2c(=O)c1Cc1ccccc1 2.4%, O=C(Nc1ccc(F)cc1)c1cccnc1N1CCOCC1 -2.71%, CCOc1cccc2cc(-c3cn4c(n3)sc3cc(C)ccc34)c(=O)oc12 -0.977%, CCn1c(=O)c(=O)n(CC)c2cc(N3CCCCC3)c(NC(=O)c3cccc(F)c3)cc21 4.18%, O=C(c1ccccn1)c1ncc(C(F)(F)F)cc1Cl 1.39%, Cc1nn(Cc2ccccc2)c(C)c1C(=O)NCCCN1CCCC1=O 8.55%, CCCCNC(=O)C1CCCN(c2nnc(C)c3c(C)n(-c4ccc(Cl)cc4)nc23)C1 (stereo unspecified) -2.23%, COc1ccc(CCNC(=O)CCCn2c(=O)c3ccccc3n(Cc3ccc(F)cc3Cl)c2=O)cc1OC 4.63%, Cc1ccc2oc3c(c(=O)c2c1)C(c1ccc([N+](=O)[O-])cc1)N(CCCN1CCOCC1)C3=O (stereo unspecified) -0.734%, O=C(Nc1ccccc1N1CCOCC1)c1ccncc1 6.76%, CCCNC(=O)CCc1c(C)nc2c(c(C)nn2-c2ccc(C)cc2)c1C 7.28%, O=S(=O)(c1ccccc1)c1nc(-c2ccc(Cl)cc2Cl)oc1N1CCCCC1 2.85%, CCOc1ccc(NC(=O)c2cc3c(=O)n(Cc4cccs4)ccc3nc2C)cc1 2.83%, COc1ccccc1N1CCN(c2ncnc3onc(-c4cccc(Cl)c4)c23)CC1 -1.85%, O=C(c1ccc2c(c1)N(Cc1ccccc1F)C(=O)c1ccccc1S2(=O)=O)N1CCOCC1 16.1%, Cc1nn(Cc2ccc(F)cc2)c(C)c1NC(=O)c1cc(CC(C)C)on1 -1.79%, O=C1C(F)N([S+](=O)([O-])c2ccc3c(c2)OCCO3)CCN1[S+](=O)([O-])c1c(F)cccc1F (stereo unspecified) 3.19%, CCOc1cc2[nH]c(=O)n(Cc3ccc(C(=O)NCCN(CC)CC)cc3)c(=O)c2cc1OCC 6.62%, COc1ccc2c(c1)Cc1sc(NC(=O)c3ccccc3Br)nc1-2 4.8%, Cc1[nH]c2ccccc2c1C(=O)CN1CCCC(C)C1 (stereo unspecified) -2.86%, Cc1ccc(C(=O)Nc2c(C(=O)NC(C)(C)C)oc3ccccc23)cc1 6.66%, COc1ccc(CCNC(=O)c2cnc3sc(N4CCCCCC4)nn3c2=O)cc1OC 7.34%, Cc1cccc(NC(=O)CSc2nc3c([nH]c4ccccc43)c(=O)n2-c2cc(C)cc(C)c2)c1 1.49%, Cc1ccc(S(=O)(=O)c2nnn3c2nc(N2CCN(c4ccccc4F)CC2)c2cc(Cl)ccc23)cc1C 15.1%, Cc1cccc(-c2nc(SCC(=O)Nc3cc(C)on3)c3c(=O)n(C)c(=O)n(C)c3n2)c1 2.9%, Cc1nc(CN(C)C(=O)CC2C(=O)NCCN2Cc2ccc(F)cc2)cs1 (stereo unspecified) 20.6%, CCn1c(CN2CCC(C)CC2)nc2cc(NC(=O)c3ccccc3[N+](=O)[O-])ccc21 3.72%, C=CCOc1cccc(C2NC(=O)c3ccccc3O2)c1 (stereo unspecified) -1.8%, COc1cc(OC)cc(C(=O)NCCc2csc3nc(-c4ccccc4F)nn23)c1 -2.81%, Cc1nn(-c2nc(-c3ccccc3)cc(C(F)(F)F)n2)c(C)c1Cl -7.42%, COc1ccc(CNC(=O)c2cc3cccc(OC)c3oc2=O)cc1 5.25%, Cc1oc2ccc(O)c(CN3CCOCC3)c2c1C(=O)Nc1cccc(Cl)c1C -0.894%, CCOC(=O)C1CCC(CN(Cc2ccc(OC)cc2)S(=O)(=O)c2ccc(F)c(C(=O)Nc3cc(C)ccc3C)c2)CC1 (stereo unspecified) -3.18%, Cc1ccc(-c2nc(SCc3ccc(Br)cc3)n3[nH]c(=O)cc3n2)cc1 -0.363%, COc1ccc2c(c1)C=C(C(=O)NCc1cc(Br)ccc1OC)CO2 -3.71%, CCc1ccc(-n2nc(C)c3c(C)cc(=O)n(CC(=O)Nc4ccc(F)cc4C)c32)cc1 6.58%, Cc1ccn2c(Nc3ccc4c(c3)OCCO4)c(-c3ccc(C)s3)nc2c1 -3.6%, CN1CCN(c2oc(-c3ccc(COc4ccc(Cl)cc4)o3)nc2C#N)CC1 0.896%, CCOC(=O)c1sc(NC(=O)/C=C/c2ccc(C(C)C)cc2)c(C(=O)OCC)c1C 0.66%, Cc1cc(C)c2oc(C(=O)Nc3ccc(S(=O)(=O)N(C)c4ccccc4)cc3)cc(=O)c2c1 0.252%, CCN(CC)S(=O)(=O)N1CCC(C(=O)NC(C)CCc2ccccc2)CC1 (stereo unspecified) 5.01%, CC(C)(C)OC(=O)N1CCC(c2c(C(=O)N3CCN(c4cccc(Cl)c4)CC3)cnn2-c2cccc(Cl)c2)CC1 -12.3%, Cc1cc(NS(=O)(=O)c2ccc3oc(=O)c4ncn(C)c4c3c2)ccc1Br -12.1%, CN1CCOc2cc(S(=O)(=O)N3CCN(S(=O)(=O)c4c(F)cccc4F)CC3)cnc21 -0.823%, Cc1cc(C)n(S(=O)(=O)c2cccc([N+](=O)[O-])c2)n1 -7.84%, Cc1cccc(NC(=O)c2nnn(CC(=O)Nc3ccc(C(C)C)cc3)c2N)c1C 16.4%, N#Cc1nc(Nc2cccc(Cl)c2)nc(NC2CCCC2)n1 -7.23%, CCCCN(CC)CCCNC(=O)c1nn(C)c2c1CSc1ccccc1-2 -0.263%, CSc1ccc(S(=O)(=O)N2CCC(C(=O)NCc3ccncc3)CC2)cc1 0.598%, CCOCCCNC(=O)c1c(NC(=O)Cc2coc3ccc(C)cc23)sc2c1CCC2 -1.11%

enhancement, active:
C=CCC1=C/C(=C\c2c(N)n3nc(CC(=O)N4CCOCC4)sc3nc2=O)C=C(OC)C1=O 52.7%, Cc1cc(Br)ccc1NC(=S)NC1CCCC1 36%, CC(=O)c1cc(NC(=O)c2ccccc2)c(=O)oc1/C=C/N(C)C 31.6%, CCCNC(=O)c1ccc(N2CCC3(CC2)CC(c2cccc(Br)c2)=NO3)c(NC(=O)c2ccco2)c1 35.5%, COc1ccc(Cl)cc1NC(=O)CN(C)Cc1ccc(OC)c(OC)c1 56.6%, CCOc1ncccc1C(=O)OCC(=O)N1c2ccccc2CC1C (stereo unspecified) 156%, O=c1[nH]c2cccnc2n(CCNc2ncc(C(F)(F)F)cc2Cl)c1=O 48.4%, CCOc1ccc(C(C)=O)cc1COC(=O)CNC(=O)c1cccs1 34.6%, Cc1ccc(C(=O)Nc2ccc(OCc3cc(=O)n4c(C)csc4n3)cc2)cc1 44.4%, O=c1[nH]n2c(=O)c3c([nH]c2c1N=Nc1ccccc1)CCC3 31.1%, COc1ccc(-c2csc(Nc3ccccn3)n2)cc1 34.5%, Cc1cc(C)c2oc(C(=O)Nc3ccc(S(=O)(=O)N4CCCCCC4)cc3)cc(=O)c2c1 48.6%, O=C(CCl)NNc1nc(-c2ccccc2)c2cc(Cl)ccc2n1 32.4%, Cc1ccc(-c2cn(S(=O)(=O)c3cccc([N+](=O)[O-])c3)nc2N)cc1 43.3%, O=C(C1Cc2ccccc2CN1C(=O)c1ccco1)N1CCN(c2ccccc2)CC1 (stereo unspecified) 36%, COc1ccc(OCc2n[nH]c(=S)n2N)cc1 41.1%, COC(=O)c1cccc(NC(=O)CSc2nc(C)cc(=O)[nH]2)c1 36.7%, COc1ccc(C2(C)ON(c3ccccc3C(F)(F)F)C2=O)cc1 (stereo unspecified) 35%
